Measurements as given in PubChem BioAssay AID1159580 (chemical genetic matrix, 2015).
The campaign covered roughly 5,500 compounds. About 2,000 (36%) were called active. Inconclusive results (about 18%) are left out. Cut-off read from the data, not from the text of the source: active = normalized growth mostly below about 0.91 (no sharp cut-off); inconclusive = no clear call, values can overlap the other calls; inactive = mostly above about 0.92. Some of the results follow.

Experiment: chemical genetic growth profiling, strain panel (AID 1159580);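 note: tested at 20 µM; growth read once vehicle control cultures reached saturation at 30 °C; 1 = growth at the plate median or of vehicle wells; lower values mean less growth of the strain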
Conditions: S. cerevisiae deletion strains, growth OD

Measured: normalized growth

COc1cccc2c1C(=O)c1c(O)c3c(c(O)c1C2=O)C[C@@](O)(C(=O)CO)C[C@@H]3OC1C[C@H](N)[C@H](O)[C@H](C)O1 (stereo partly drawn)
inactive: locus YBR171W, strain sec66, stronger effect = lower value 0.928 | locus YDR392W, strain spt3, stronger effect = lower value 0.919 | locus YGL173C, strain kem1, stronger effect = lower value 1.01 | locus YPL106C, strain sse1, stronger effect = lower value 1.14
active: locus YAL021C, strain ccr4, stronger effect = lower value 0.166 | locus YAL026C, strain drs2, stronger effect = lower value 0.696 | locus YAL030W, strain snc1, stronger effect = lower value 0.691 | locus YBL061C, strain skt5, stronger effect = lower value 0.708 | locus YBR009C, strain hhf1, stronger effect = lower value 0.282 | locus YBR023C, strain chs3, stronger effect = lower value 0.676 | locus YBR231C, strain swc5, stronger effect = lower value 0.342 | locus YBR279W, strain paf1, stronger effect = lower value 0.681 | locus YCL011C, strain gbp2, stronger effect = lower value 0.636 | locus YCL016C, strain dcc1, stronger effect = lower value 0.37 | locus YCL069W, strain vba3, stronger effect = lower value 0.718 | locus YCR088W, strain abp1, stronger effect = lower value 0.767 | locus YDL005C, strain med2, stronger effect = lower value 0.701 | locus YDL040C, strain nat1, stronger effect = lower value 0.762 | locus YDR001C, strain nth1, stronger effect = lower value 0.878 | locus YDR069C, strain doa4, stronger effect = lower value 0.595 | locus YDR137W, strain rgp1, stronger effect = lower value 0.572 | locus YDR159W, strain sac3, stronger effect = lower value 0.221 | locus YDR195W, strain ref2 1.23 [resistant] | locus YDR297W, strain sur2, stronger effect = lower value 0.606 | locus YDR334W, strain swr1, stronger effect = lower value 0.337 | locus YDR335W, strain msn5, stronger effect = lower value 0.431 | locus YEL003W, strain gim4, stronger effect = lower value 0.603 | locus YEL037C, strain rad23, stronger effect = lower value 0.864 | locus YEL061C, strain CIN8 (second series), stronger effect = lower value 0.607 | locus YER015W, strain faa2, stronger effect = lower value 0.49 | locus YER016W, strain bim1, stronger effect = lower value 0.481 | locus YER111C, strain swi4, stronger effect = lower value 0.766 | locus YER155C, strain BEM2 (second series), stronger effect = lower value 0.515 | locus YFR010W, strain ubp6, stronger effect = lower value 0.65 | locus YGL167C, strain pmr1, stronger effect = lower value 0.905 | locus YGL227W, strain vid30, stronger effect = lower value 0.429 | locus YGL240W, strain doc1, stronger effect = lower value 0.246 | locus YGL253W, strain hxk2, stronger effect = lower value 0.247 | locus YHR013C, strain ard1, stronger effect = lower value 0.35 | locus YHR027C, strain rpn1, stronger effect = lower value 0.496 | locus YHR030C, strain SLT2, stronger effect = lower value 0.778 | locus YHR079C, strain IRE1, stronger effect = lower value 0.79 | locus YHR142W, strain chs7, stronger effect = lower value 0.538 | locus YJL092W, strain hpr5, stronger effect = lower value 0.691 | locus YJL095W, strain BCK1 (second series), stronger effect = lower value 0.622 | locus YJL095W, strain BCK1, stronger effect = lower value 0.781 | locus YJL115W, strain asf1, stronger effect = lower value 0.319 | locus YJL129C, strain trk1, stronger effect = lower value 0.138 | locus YJL154C, strain vps35, stronger effect = lower value 0.732 | locus YJL164C, strain tpk1, stronger effect = lower value 0.439 | locus YJL166W, strain qcr8, stronger effect = lower value 0.302 | locus YJL187C, strain SWE1, stronger effect = lower value 0.643 | locus YJR066W, strain TOR1, stronger effect = lower value 0.787 | locus YKL160W, strain elf1, stronger effect = lower value 0.56 | locus YKR026C, strain gcn3, stronger effect = lower value 0.849 | locus YKR091W, strain srl3, stronger effect = lower value 0.869 | locus YLL001W, strain dnm1, stronger effect = lower value 0.545 | locus YLL026W, stronger effect = lower value 0.623 | locus YLL041C, strain sdh2, stronger effect = lower value 0.602 | locus YLR027C, strain aat2, stronger effect = lower value 0.543 | locus YLR113W, strain HOG1, stronger effect = lower value 0.779 | locus YLR221C, strain rsa3, stronger effect = lower value 0.475 | locus YLR258W, strain gsy2, stronger effect = lower value 0.565 | locus YLR262C, strain YPT6 (second series), stronger effect = lower value 0.533 | locus YLR320W, strain mms22, stronger effect = lower value 0.176 | locus YLR342W, strain FKS1, stronger effect = lower value 0.622 | locus YLR357W, strain rsc2, stronger effect = lower value 0.49 | locus YLR370C, strain arc18, stronger effect = lower value 0.902 | locus YLR384C, strain iki3, stronger effect = lower value 0.651 | locus YML120C, strain ndi1, stronger effect = lower value 0.676 | locus YMR058W, strain fet3, stronger effect = lower value 0.509 | locus YMR129W, stronger effect = lower value 0.828 | locus YMR205C, strain PFK2, stronger effect = lower value 0.513 | locus YMR231W, strain pep5, stronger effect = lower value 0.246 | locus YNL071W, strain lat1, stronger effect = lower value 0.272 | locus YNL183C, strain NPR1, stronger effect = lower value 0.801 | locus YNL209W, strain ssb2, stronger effect = lower value 0.656 | locus YNL248C, strain rpa49, stronger effect = lower value 0.107 | locus YNL322C, strain KRE1 (second series), stronger effect = lower value 0.886 | locus YNR049C, strain mso1, stronger effect = lower value 0.798 | locus YOR001W, strain rrp6, stronger effect = lower value 0.469 | locus YOR070C, strain gyp1, stronger effect = lower value 0.569 | locus YOR080W, strain dia2, stronger effect = lower value 0.627 | locus YOR083W, strain WHI5, stronger effect = lower value 0.572 | locus YOR106W, strain vam3, stronger effect = lower value 0.214 | locus YOR231W, strain MKK1, stronger effect = lower value 0.815 | locus YOR265W, strain rbl2, stronger effect = lower value 0.619 | locus YOR270C, strain vph1, stronger effect = lower value 0.24 | locus YOR290C, strain snf2, stronger effect = lower value 0.589 | locus YPL051W, strain arl3, stronger effect = lower value 0.481 | locus YPL078C, strain atp4, stronger effect = lower value 0.534 | locus YPL240C, strain hsp82, stronger effect = lower value 0.544 | locus YPL256C, strain CLN2, stronger effect = lower value 0.757
